Screening data: PubChem, Broad Institute
Wnt bcat act: activates Wnt/beta-catenin signaling in a reporter cell assay | activator, plate reader | activation, % at 9.35 µM | AID 743398 | hit rate 1.2% among 300,000; in the data active = activation above about 30%, passing the limit was not always enough; inconclusive = no clear call, values can overlap the other calls;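 note: 0% = neutral control wells and 100% = positive control wells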
esBAF inh: inhibitors of esBAF chromatin remodeling in mouse ES cells | hit rate 2% among 350,000 | reporter increase, % at 12.5 µM | Bmi1-luciferase knock-in reporter, 24 h; 100% = twice the neutral-well signal | AID 602393; in the data active = activation above about 40%; inconclusive = no clear call, values can overlap the other calls;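 note: 0% = median of the plate's neutral control wells and 100% = double that signal; a rise in the Bmi1 reporter signal indicates esBAF inhibition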
MITF act: increases MITF-driven TRPM1 promoter luciferase signal; SK-MEL-5 TRPM1-promoter luciferase, 24 h; % of positive control, neutral wells = 0; activation, % at 12.5 µM; hit rate 0.75% among 300,000;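 active = mean activation of at least 80% with every replicate also reaching 80%; inconclusive = mean reaches 80% but some replicate falls short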;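 note: 0% = neutral control wells and 100% = parthenolide positive control wells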
MLL AF4-AF9 inh: inhibitors of human MLL-AF4/AF9 interaction; P42568; AlphaScreen, biotin-AF4 peptide binding to FLAG-AF9; inhibition, % at 10 µM; hit rate 0.47% among 350,000; AID 651704;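 active = every replicate reaching a set inhibition limit, whatever the replicate mean, cut at about 25% in these data; inconclusive = mean inhibition reaches that limit but some replicates miss it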;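 note: 0% = plate neutral control median and 100% = total signal loss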
Target sequence (P42568 whole entry, looked up): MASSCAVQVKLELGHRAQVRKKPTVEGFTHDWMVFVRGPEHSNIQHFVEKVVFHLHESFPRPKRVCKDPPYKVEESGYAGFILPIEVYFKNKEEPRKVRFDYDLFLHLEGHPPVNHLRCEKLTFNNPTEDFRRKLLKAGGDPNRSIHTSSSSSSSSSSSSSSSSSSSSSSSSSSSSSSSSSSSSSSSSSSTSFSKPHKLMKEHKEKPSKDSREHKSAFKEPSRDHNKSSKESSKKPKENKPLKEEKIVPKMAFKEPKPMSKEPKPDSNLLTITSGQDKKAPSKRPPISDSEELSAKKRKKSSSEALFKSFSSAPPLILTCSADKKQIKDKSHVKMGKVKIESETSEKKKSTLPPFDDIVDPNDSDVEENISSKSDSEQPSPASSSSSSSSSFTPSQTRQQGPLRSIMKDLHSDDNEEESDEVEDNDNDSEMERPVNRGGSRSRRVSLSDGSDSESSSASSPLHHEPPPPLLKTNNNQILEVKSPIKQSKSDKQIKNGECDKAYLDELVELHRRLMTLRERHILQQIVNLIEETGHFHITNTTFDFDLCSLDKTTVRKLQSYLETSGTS
Ecoli rRNA inh: selective bacterial rRNA inhibition in E. coli. E. coli WT GFP vs humanized-ribosome RFP mutants, fluorescence, 24 h; stronger effect = lower value; DMSO median 0, no signal -100. GFP signal change (wild-type ribosome), % (test concentration not listed). hit rate 1.6% among 350,000;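 active = significant combined selectivity score with lowered wild-type GFP, culture density cut under 30%, mutant RFP and density less affected; inactive = any of these conditions unmet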
* marks the source's active call; other numbers are inactive results; ? = inconclusive; / = not tested or not shown. The list is not random: actives were taken first. Their share in the collection is about 3.7%.

SMILES	Wnt bcat act	esBAF inh	MITF act	MLL AF4-AF9 inh	Ecoli rRNA inh
O=C(NCc1cccs1)c1cccc(S(=O)(=O)N2CCCCC2)c1	0	19	/	/	/
O=c1[nH]c2cc([N+](=O)[O-])ccc2c2ccc([N+](=O)[O-])cc12	0	/	-1	-3	9
CCC(=O)N1CC2(CN(S(C)(=O)=O)C2)c2c(n(C)c3cc(OC)ccc23)[C@H]1CO	/	/	/	/	-1
CC(=O)CCc1oc2ccccc2c1-c1ccccc1	-3	2	-4	-7	-34*
COc1cccc(-c2nnc(SCC(=O)N(C(C)C)C(C)C)o2)c1	50*	13	24	/	/
O=C(Nc1ccc(F)c(Cl)c1)c1ccc2c(=O)n3c(nc2c1)CCCCC3	?	12	/	/	/
O=C(NC1CCC(NC(=O)C(F)(F)C(F)F)CC1)C(F)(F)C(F)F (stereo not given)	/	4	2	/	/
CN(CCC#N)C(=O)COC(=O)c1ccc2[nH]c3c(c2c1)CCCC3	0	/	5	3	8
S=C(Nc1ccccn1)NC1CCCCC1	-1	/	/	/	-23*
CCCOC1CCCN(C(=O)c2cc(COc3c(F)cccc3F)on2)C1 (stereo not given)	17	89*	62	-3	0
N#C/C(=C\N1CCOCC1)c1ccccc1	-3	/	6	/	/
CCCn1c(SCc2ccc(C(=O)OC)o2)nc2ccccc2c1=O	-2	-4	2	-14	5
COc1ccc(NC(=O)C2(C)Cc3c(-c4cccc(C(F)(F)F)c4)ccnc3O2)cc1OC (stereo not given)	0	-1	/	2	6
O=C(O)c1ccccc1N(c1ccccc1)c1ccccc1	0	/	/	2	7
COc1cccc(/C=N/NC(=O)CNC(=O)C2COc3ccccc3O2)c1O (stereo not given)	-8	/	-10	-2	-20*
CCOC(=O)Cc1csc(NC(=O)c2cccs2)n1	/	63*	66	/	/
N#CC(=C1CCCC1)c1nc(-c2cc3ccccc3oc2=O)cs1	19	108*	88*	-38	-7
CC1(C)CC(=O)C=C(c2ccc(OC(F)(F)F)cc2)C1	-4	-4	22	-5	9
Cc1occc1-c1nnc(SCC(=O)Nc2nc(C(C)(C)C)cs2)o1	-1	39	10	5	-34
COc1ccc(S(=O)(=O)N(C)C[C@H]2Oc3ccc(NC(=O)Cc4cn(C)c5ccccc45)cc3CC(=O)N([C@H](C)CO)C[C@@H]2C)cc1	/	0	/	2	-4
Cc1ccc(-c2csc(C(O)c3ccc(F)cc3)n2)cc1C (stereo not given)	26	24	/	0	-63
NC(=O)c1ccccc1OCC(=O)Nc1ccc2c(c1)CCC2	27	97*	93*	3	/
O=C(NCC1CCCO1)c1ccccn1 (stereo not given)	/	-7	10	/	/
O=C(NCc1ccccc1)c1ccc2ccccc2n1	-1	3	1	-9	-8
O=C(NN=C1CCCC1)c1ccc(O)cc1	-1	3	-14	-1	16
SMILES	Wnt bcat act	esBAF inh	MITF act	MLL AF4-AF9 inh	Ecoli rRNA inh
COCC1CCCN(C(=O)c2ccc3oc(CCCc4ccccc4)nc3c2)C1 (stereo not given)	1	16	6	3	-4
O=C(NNC(=S)Nc1ccccc1)c1ccc(O)cc1	57*	78*	?	-52	13
N#C/C(=N\Nc1ccccc1)C(=N)N1CCCCCC1	42*	16	56	/	10
COc1ccccc1N1CCN(C(=O)CSc2ccccc2)CC1	/	49*	65	/	/
COc1ccc(OC)c(NC(=O)Nc2nc(C(N)c3ccccc3Cl)cs2)c1 (stereo not given)	3	-4	/	26*	-62
CC(=O)Nc1ccc(/C=C(\C#N)C(=O)NC2CCCCC2)cc1	0	/	-4	2	-26*
CC(C)Cc1ccc(-c2cc3nc(NCC4CC4)ccn3n2)cc1	-1	83*	/	1	-2
NC(=O)NC(=O)C(Nc1ccc(N2CCCCC2)cc1)c1ccccc1 (stereo not given)	9	51*	20	16	-9
COc1ccc(Nc2nc(N)c([N+](=O)[O-])c(N3CCOCC3)n2)cc1	3	5	19	7	-28*
C[C@@H]1CN([C@H](C)CO)C(=O)c2cc(NS(C)(=O)=O)ccc2O[C@@H](C)CCCCO[C@H]1CN(C)Cc1ccc(Cl)c(Cl)c1	/	-4	/	8	-37
Oc1ccc(Cl)cc1CNc1ccc(Br)cn1	/	75*	74	/	/
Fc1cnc(Cl)nc1N1CCN(c2ccccc2)CC1	3	/	14	-3	-23*
Cc1cccc(N2CCc3c2nc2ccc(Br)cc2c3N)c1	12	4	24	-1	-49*
Cn1c(=NN=Cc2ccccc2OCCO)sc2ccccc21	43*	56*	/	2	/
Cc1nc(SCC(=O)c2cc3ccccc3oc2=O)c(C#N)c(C)c1C(=O)Nc1ccccc1	2	/	/	/	/
CCOc1ccc2nc(SCC(=O)Nc3cccc(S(=O)(=O)NC4=NCCCCC4)c3)[nH]c2c1	0	1	3	0	-27*
Cn1c(N)c(C(=O)N/N=C/c2ccccc2)sc1=S	-1	/	/	-1	-36*
CCCOc1ccccc1NC(=O)/C=C/c1ccc(OC)c(S(=O)(=O)N2CCOCC2)c1	-5	-4	/	1	/
COc1ccc(C(=O)NNC(=S)NC(=O)c2ccco2)cc1	-1	-16	/	/	/
CC(C)(C)OC(=O)C[C@H]1C/C=C\C[C@@H](CC(=O)N(CCO)Cc2ccccc2)C(=O)NC[C@H](c2ccccc2)OC1=O	-2	6	1	1	-10
Cc1ccc(C2/C(=C(\O)c3cnn(-c4ccccc4)c3C)C(=O)C(=O)N2CCN(C)C)o1 (stereo not given)	-2	48*	/	/	/
CC1(c2nnnn2-c2ccc3c(c2)OCCO3)CCC(=O)N1Cc1cccc(C(F)(F)F)c1 (stereo not given)	-1	/	/	-1	-3
CCC(C)NC(=O)c1ccc2c(SCC(=O)O)c3c(nc2c1)CCCC3 (stereo not given)	-6	4	5	/	/
N/C(=N\OC(=O)c1cccnc1)c1ccc(Cl)cc1Cl	7	/	21	0	5
O=C(COc1ccc(Cl)cc1Cl)Nc1cccc(-c2ccc(N3CCOCC3)nn2)c1	13	/	58	-11	9
COc1cc2nc(N(CCCN(C)C)C(=O)c3ccc(C(=O)c4ccccc4)cc3)sc2cc1OC	-16	1	-3	28*	-4
O=C(NCCCc1ccccc1)c1ccccc1O	7	70*	44	/	/
Cc1sc(NC(=O)C2CCCCC2C(=O)O)c(C(N)=O)c1-c1ccc(C(C)C)cc1 (stereo not given)	/	62*	31	/	/
CN(C)S(=O)(=O)Oc1cccc(C(=O)Nc2ccc(Cl)c(Cl)c2)c1	/	72*	33	/	/
N#Cc1c(NC(=O)c2nc3ncccn3n2)sc2c1CCCCC2	-1	-59	17	/	/
